Eleven compounds from PubChem BioAssay (Tox21) can be followed below.

Assay [1] can be described thus: qHTS assay to identify small molecule agonists of the NFkB signaling pathway - cell viability counter screen (AID 1159515; calls by dose curve; further: nearly all actives have a fitted effect of over 55% in size; further: potency means the concentration at half of the fitted maximal effect). Put shortly: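 Using the same wells as the NFkB reporter read, ME-180 NFkB-bla cells given compounds for 5 hr were assessed for viability via CellTiter-Glo, with luminescence taken after a 30 min room-temperature incubation.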
Assay [2] in a line: qHTS assay to identify small molecule agonists of the endoplasmic reticulum stress response signaling pathway - cell viability counter screen (AID 1159517; calls by dose curve; further: nearly all actives have a fitted effect of over 50% in size; further: potency means the concentration at half of the fitted maximal effect). Put shortly:
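CellTiter-Glo was added to wells already read for beta-lactamase FRET, and luminescence was recorded 30 min later. Cells: ESRE-bla HeLa, 1,500 per well, compound exposure 5 hr at 37 C.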
(In general: qHTS replaces the single test concentration by a dilution series.)

A short description of assay [3]: qHTS assay to identify small molecule antagonists of the retinoid-related orphan receptor gamma (ROR-gamma) signaling pathway - cell viability counter screen (AID 1159520). Further: nearly all actives have a fitted effect of over 50% in size. Further: potency means the concentration at half of the fitted maximal effect. Put shortly: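 Tet-on ROR gamma CHO cells (1,000/well) were plated 4 hr, given compounds in DMSO for 2 hr at 37 C, then induced with 1 uM final doxycycline for 16 hr. Viability was read as ATP by CellTiter-Glo luminescence after 30 min.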

For assay [4], the target named is Nuclear receptor ROR-gamma (Homo sapiens) (UniProt P51449). The experiment in a line: qHTS assay to identify small molecule antagonists of the retinoid-related orphan receptor gamma (ROR-gamma) signaling pathway (AID 1159521;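 further: CHO cells with doxycycline inducible ROR-gamma driving an RORE luciferase reporter; top concentration of the series differs between compounds; nearly all actives have a fitted effect of over 50% in size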). Put shortly:
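Decreased RORE-driven luciferase luminescence indicates antagonism. Tet-on RORγ CHO cells received compound, then 1 uM final doxycycline 2 h later; signal read after 16 h incubation.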

Assay [5] in a line: qHTS assay to identify small molecule agonists of the AP-1 signaling pathway - cell viability counter screen (AID 1159525; calls by dose curve; further: nearly all actives have a fitted effect of over 55% in size). In a few lines: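 ME-180 AP-1-bla, 2500 cells/well, Opti-MEM + 0.5% dialyzed FBS; overnight 37 °C; cpd 15-pt titration, 5 h 37 °C; CellTiter-Glo 30 min RT; luminescence read; normalised to TOAB and DMSO controls.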
A short description of assay [6]: qHTS assay to identify small molecule agonists of the AP-1 signaling pathway (AID 1159526; calls by dose curve).
Assay [7] can be described thus: qHTS assay to identify small molecule agonists of the RXR signaling pathway - cell viability counter screen (AID 1159529).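 Further: HEK 293T cells carrying an RXR-alpha UAS beta-lactamase reporter; nearly all actives have a fitted effect of over 50% in size.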 In a few lines: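 In this parallel viability measure, GeneBLAzer RXR-alpha HEK 293T cells (2% charcoal-stripped FBS) were given a 5 hr preincubation, treated with compounds 16 hr at 37 C, and read by CellTiter-Glo luminescence.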
The nature of assay [8]: qHTS assay to identify small molecule antagonists of the retinoid acid receptor (RAR) signaling pathway - cell viability counter screen (AID 1159551). Further: nearly all actives have a fitted effect of over 35% in size. In a few lines:
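Retinol-stimulated (1 uM final) C3RL4 cells, compound 6 h, 37 C; readout CellTiter-Glo luminescence (ATP) after 30 min RT incubation.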

A short description of assay [9]: qHTS assay to identify small molecule antagonists of the retinoic acid receptor (RAR) signaling pathway (AID 1159552; further: nearly all actives have a fitted effect of over 50% in size). Put shortly: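 C3RL4 RARE-luc cells, overnight plating; retinol 1 uM final added right after compound; 6 hr 37 C; luciferase read at 30 min RT.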
A short description of assay [10]: qHTS assay to identify small molecule agonists of the retinoic acid receptor (RAR) signaling pathway (AID 1159553). The note with it: C3RL4 RARE luciferase reporter, agonist, 6 h; activation: at 73.3 µM (top of the series) unless noted. Put shortly: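 Reporter readout comes from luciferase under RARE control in C3RL4 cells; compound exposure lasts 6 hr at 37 C in 5% CO2, and luminescence is recorded following a 30 min room-temperature incubation with reagent.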

Assay [11] is described as follows: qHTS assay to identify small molecule agonists of the vitamin D receptor (VDR) signaling pathway - cell viability counter screen (AID 743224). Further: nearly all actives have a fitted effect of over 50% in size. Further: potency means the concentration at half of the fitted maximal effect. Put shortly: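 Plated VDR-bla cells (4 h, 37C) received compound, incubated 16 h, then LiveBLAzer substrate 2 h RT; CellTiter-Glo added afterwards, luminescence read at 30 min.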
Assay [12] can be described thus: qHTS assay to identify small molecule agonists of the endoplasmic reticulum stress response signaling pathway (AID 1159516; active means well fitted activation curve with a large enough effect in the signal ratio in the repeat runs, not every such curve was filed as active; the % refers to the signal ratio). In a few lines:
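An ESRE-bla HeLa cell assay: compounds were pin-transferred from DMSO onto overnight-plated cells and left 5 hr at 37 C. Substrate was then loaded for 2 hr at room temperature before reading fluorescence at 460 nm and 530 nm.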

The nature of assay [13]: qHTS assay to identify small molecule antagonists of the vitamin D receptor (VDR) signaling pathway - cell viability counter screen (AID 743225). Further: nearly all actives have a fitted effect of over 50% in size. Put shortly: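 Parallel cytotoxicity test: VDR-UAS-bla HEK 293T, 3 nM (final) 1-alpha,25-dihydroxyvitamin D3 with test compound, 16 h, 37C. Endpoint is CellTiter-Glo luminescence in the same wells.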
The nature of assay [14]: qHTS assay to identify small molecule antagonists of the estrogen related receptor (ERR) signaling pathway - cell viability counter screen (AID 1224818).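 Further: viability measured after 17.5 h of compound exposure.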 Put shortly:
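After a 6 h pre-incubation, ERR cells were dosed by pin tool with compounds, positive/negative controls or DMSO alone. Following 17.5 h at 37 C and 30 min with CellTiter-Fluor, fluorescence was recorded.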

Assay [15] is described as follows: qHTS assay to identify small molecule antagonists of the estrogen related receptor (ERR) signaling pathway (AID 1224819). In a few lines: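 Luminescence readout (One-Glo, 30 min, RT) of ERR cell line after 18 h compound exposure at 37 C; cells seeded 2,000/well, pre-incubated 6 h, compounds pinned from DMSO stocks.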
Assay [16] is described as follows: qHTS assay to identify small molecule agonists of the estrogen related receptor (ERR) signaling pathway (AID 1224820). Put shortly: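 Cells: ERR line from NTP, 2,000/well. Pre-incubation 6 h, 37 C/5% CO2. Compound (DMSO) pin transfer, 18 h 37 C. One-Glo, 30 min RT, luminescence.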
In assay [17] the test system is estrogen-related receptor alpha (ERRalpha) with PGC-1alpha coactivator, human. As to the kind of experiment: qHTS assay to identify small molecule antagonists of the estrogen related receptor signaling pathway with the pleiotropic PPARgamma coactivator (PGC) (AID 1224821; calls by dose curve). Put shortly:
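Luminescent read-out (One-Glo, 30 min at room temperature) following 18 h treatment of PGC/ERR cells at 37 C with compounds delivered in DMSO. Cells had settled 6 h at 37 C/5% CO2 before dosing.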

The nature of assay [18]: qHTS assay to identify small molecule antagonists of the estrogen related receptor signaling pathway with the pleiotropic PPARgamma coactivator (PGC) cell viability counter screen (AID 1224822;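 further: viability read after 17.5 h compound exposure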). Put shortly:
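PGC/ERR cells were plated at 2,000 per well and allowed 6 h to settle before compound addition. Following 17.5 h at 37 C, CellTiter-Fluor reagent was added and fluorescence was read 30 min later.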

The nature of assay [19]: qHTS assay to identify small molecule agonists of the estrogen related receptor signaling pathway with the pleiotropic PPARgamma coactivator (PGC) (AID 1224823). In a few lines: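 Steps: plate PGC/ERR cells at 2,000 cells/well; incubate 6 h, 37 C/5% CO2; pin-transfer compounds (DMSO); incubate 18 h, 37 C; add One-Glo; 30 min RT; read luminescence.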
The target in assay [20] is Retinoic acid receptor RXR-alpha (Homo sapiens) (UniProt P19793). The experiment in a line: qHTS assay to identify small molecule agonists of the RXR signaling pathway (AID 1159527; calls by dose curve; further: nearly all actives have a fitted effect of over 35% in size). Put shortly:
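16 hr incubation of compound-treated RXR-alpha-UAS-bla HEK 293T cells (2% charcoal-stripped FBS, 37 C) preceded a 2 hr room-temperature LiveBLAzer FRET substrate step and blue/green fluorescence measurement.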

Each structure is given as a SMILES string. Records with an inconclusive call do not appear. The source made the active and inactive calls. Unless noted, the call rests on the fitted dose curve; in most records, active means well fitted curve in the direction sought with a large enough effect in the repeat runs; inconclusive means weak or mixed curves; inactive means no such curve, though single readings can be large; an effect the other way counts as inactive or inconclusive.

Retinoic acid receptor RXR-alpha (Homo sapiens), sequence (P19793 whole entry, looked up): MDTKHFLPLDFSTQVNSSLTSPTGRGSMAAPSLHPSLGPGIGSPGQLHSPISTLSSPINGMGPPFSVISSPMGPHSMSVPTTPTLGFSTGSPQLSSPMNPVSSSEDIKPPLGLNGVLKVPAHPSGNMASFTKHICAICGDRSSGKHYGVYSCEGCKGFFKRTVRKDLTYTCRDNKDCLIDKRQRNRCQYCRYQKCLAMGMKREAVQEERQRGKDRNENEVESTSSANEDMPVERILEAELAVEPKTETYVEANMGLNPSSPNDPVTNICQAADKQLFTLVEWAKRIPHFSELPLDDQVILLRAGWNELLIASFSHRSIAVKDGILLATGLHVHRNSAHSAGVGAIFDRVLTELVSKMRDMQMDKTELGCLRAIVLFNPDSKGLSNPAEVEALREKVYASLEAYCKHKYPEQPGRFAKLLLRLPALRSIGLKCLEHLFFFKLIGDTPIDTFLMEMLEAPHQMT

As for `CCn1c2ccccc2c2cc([N+](=O)[O-])ccc21`, the Potency result in assay [1], in [2], in assay [3], in assay [4], in assay [5] and in [6] was “inactive” each time. Moreover, the Potency result in [7], in assay [8], in assay [9] and in assay [10] was “inactive” each time.
With `COCCOc1cc2cc(C(=O)NC3CCN(C(C)C)CC3)n(CC(=O)Nc3ccc(Cl)cn3)c2cn1`, the Potency result in assay [11], in assay [1], in [2], in assay [3], in assay [4] and in assay [5] was “inactive” in each case. For the same compound, the Potency result in [6], in assay [7], in assay [8] and in assay [10] was “inactive” each time.
With `O=S(=O)(O)c1ccc(N=Nc2c(O)ccc3ccccc23)cc1`, the Potency result in assay [1], in assay [12], in assay [6] and in assay [10] was “inactive” throughout.
As for `CCCCC(CC)CN1CN(CC(CC)CCCC)CC(C)(N)C1` (stereo not drawn), the Potency in [11] is 29.8 µM (active); in assay [1], 26.8 µM (active); in [2] it was 21.3 µM (active); in assay [3], 26.6 µM (active). The Potency entry in assay [4], in [5], in assay [6], in assay [7], in assay [8] and in [9] was “inactive” each time. The Potency entry in assay [10] is “inactive”.
On to `CCN(CCN)c1cccc(C)c1`, for which the Potency result in [11], in [13], in assay [1], in assay [3], in assay [4] and in [5] was “inactive” in each case. Also, the Potency entry in [6], in [8], in [9] and in assay [10] was “inactive” in each case.
As for `Cc1c(C)c2c(c(C)c1OC(=O)c1cccnc1)CC[C@@](C)(CCC[C@H](C)CCC[C@H](C)CCCC(C)C)O2`, the Potency entry in assay [13], in assay [1], in assay [3], in [5], in [6] and in assay [7] was “inactive” throughout. The Potency result in [8], in assay [9] and in assay [10] was “inactive” throughout.
Regarding `CC(C)OC(=O)C(O)(CC(=O)O)CC(=O)O`, the Potency entry in [11], in assay [13], in [1], in assay [3], in [5] and in assay [6] was “inactive” in each case. Moreover, the Potency entry in [7] and in [8] was “inactive” in each case.
Consider `CCCCOC(=O)CC`, for which the Potency result in assay [11], in assay [1], in [3], in [5], in assay [6] and in assay [7] was “inactive” in each case. Also, the Potency result in [8], in [9] and in [10] was “inactive” in each case.
In the case of `Cc1cc(C)c(/C=C2\C(=O)Nc3ccccc32)[nH]1`, the Potency result in [13], in assay [1], in [4], in assay [5], in [6] and in assay [7] was “inactive” throughout. Also, the Potency result in assay [8], in [9], in assay [10], in [15], in [17] and in assay [18] was “inactive” throughout. For the same compound, the outcome in [14], in [16] and in assay [19] was inactive.
As to `CCCNCCC`, the Potency result in [1], in assay [3], in [5], in assay [6], in assay [7] and in assay [8] was “inactive” each time. In addition, the Potency result in assay [9] and in [10] was “inactive” in each case.
For `CCC(COC(=O)CCS)(COC(=O)CCS)COC(=O)CCS`, the Potency entry in [11], in [13], in assay [1], in [2], in assay [3] and in assay [5] was “inactive” each time. Further, the Potency result in assay [6], in [20] and in assay [8] was “inactive” in each case.
